The supplement of paper PMC10849652
Targets with a hit are over-represented here; the source holds about 7,900 in all. About 0.6% of all pairs of compound and target were hits.

Compound: CC[C@H](C)N1C=C(C2=C(C=C(C=C21)C3=CN=C(C=C3)N4CCNCC4)C(=O)NCC5=C(C=C(NC5=O)C)C)C
Assay: log2 fold change, soluble protein after heating vs DMSO (PISA); higher = thermal stabilisation; K562 cells, 10 uM, 30 min; active = over 0.2 and 3.5 SD of the protein, either way, in both replicates (recomputed)
Method in brief: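 K562 cells at 2×10^6 cells/mL were treated for 30 min with 10 μM compound, and aliquots were heated for 3 min over 48°C-58°C before pooling. Extraction used PBS with 0.5% NP-40 at 4°C, and soluble protein was the supernatant after 21,000xg for 90 min, measured by TMTpro 16plex LC-MS/MS with channel sums equalised. Thermal stability values, relative to control samples and from duplicates, are log2 fold changes.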

UniProt Q15528, sequence (Q15528 whole entry, looked up): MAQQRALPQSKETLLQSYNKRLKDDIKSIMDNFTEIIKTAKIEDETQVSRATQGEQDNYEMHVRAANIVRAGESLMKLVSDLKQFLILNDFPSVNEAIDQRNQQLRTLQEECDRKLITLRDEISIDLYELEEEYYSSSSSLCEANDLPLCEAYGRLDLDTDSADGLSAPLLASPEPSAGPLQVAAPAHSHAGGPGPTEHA
UniProt Q12906, sequence (Q12906 whole entry, looked up): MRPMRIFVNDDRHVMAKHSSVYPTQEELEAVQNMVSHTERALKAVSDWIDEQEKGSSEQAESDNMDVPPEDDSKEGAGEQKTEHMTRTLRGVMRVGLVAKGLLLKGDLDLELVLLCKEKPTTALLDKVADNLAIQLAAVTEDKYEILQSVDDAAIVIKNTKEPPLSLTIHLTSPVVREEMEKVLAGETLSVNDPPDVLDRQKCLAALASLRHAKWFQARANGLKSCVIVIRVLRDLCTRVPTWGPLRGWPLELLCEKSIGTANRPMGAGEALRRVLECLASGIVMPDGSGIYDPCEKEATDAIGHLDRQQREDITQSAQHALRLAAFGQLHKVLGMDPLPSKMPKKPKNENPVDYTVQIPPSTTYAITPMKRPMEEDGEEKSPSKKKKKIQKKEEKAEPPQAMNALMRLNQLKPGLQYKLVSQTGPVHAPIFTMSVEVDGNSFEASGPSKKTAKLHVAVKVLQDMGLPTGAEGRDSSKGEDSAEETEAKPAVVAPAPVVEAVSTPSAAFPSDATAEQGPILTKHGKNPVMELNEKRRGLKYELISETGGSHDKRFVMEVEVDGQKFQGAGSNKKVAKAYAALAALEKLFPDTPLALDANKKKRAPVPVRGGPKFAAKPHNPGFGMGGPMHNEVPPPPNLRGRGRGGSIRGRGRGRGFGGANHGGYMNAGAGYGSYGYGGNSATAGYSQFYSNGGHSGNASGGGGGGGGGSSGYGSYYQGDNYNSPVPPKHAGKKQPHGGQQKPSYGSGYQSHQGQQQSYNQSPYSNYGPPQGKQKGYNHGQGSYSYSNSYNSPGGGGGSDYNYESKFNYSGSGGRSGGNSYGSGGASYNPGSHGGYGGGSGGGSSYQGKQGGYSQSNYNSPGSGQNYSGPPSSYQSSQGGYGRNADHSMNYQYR
UniProt Q16539, sequence (Q16539 whole entry, looked up): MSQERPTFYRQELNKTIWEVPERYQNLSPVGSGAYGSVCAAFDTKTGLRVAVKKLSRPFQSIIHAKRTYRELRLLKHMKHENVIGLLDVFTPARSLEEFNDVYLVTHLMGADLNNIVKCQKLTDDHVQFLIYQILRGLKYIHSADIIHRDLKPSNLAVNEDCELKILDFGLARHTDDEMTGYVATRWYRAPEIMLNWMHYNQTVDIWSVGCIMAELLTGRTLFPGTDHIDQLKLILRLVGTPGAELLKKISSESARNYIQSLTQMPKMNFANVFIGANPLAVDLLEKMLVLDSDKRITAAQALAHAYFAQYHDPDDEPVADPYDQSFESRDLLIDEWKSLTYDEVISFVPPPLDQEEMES
UniProt Q6UB28, sequence (Q6UB28 whole entry, looked up): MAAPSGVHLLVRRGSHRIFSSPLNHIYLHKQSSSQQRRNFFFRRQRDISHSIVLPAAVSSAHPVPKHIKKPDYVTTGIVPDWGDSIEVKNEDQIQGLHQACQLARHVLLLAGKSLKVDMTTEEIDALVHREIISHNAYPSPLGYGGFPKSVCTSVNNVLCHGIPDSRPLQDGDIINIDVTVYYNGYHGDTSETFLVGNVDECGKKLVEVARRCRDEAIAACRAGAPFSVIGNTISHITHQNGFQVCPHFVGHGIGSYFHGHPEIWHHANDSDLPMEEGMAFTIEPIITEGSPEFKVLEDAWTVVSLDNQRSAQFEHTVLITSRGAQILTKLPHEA
UniProt Q6UWB1, sequence (Q6UWB1 whole entry, looked up): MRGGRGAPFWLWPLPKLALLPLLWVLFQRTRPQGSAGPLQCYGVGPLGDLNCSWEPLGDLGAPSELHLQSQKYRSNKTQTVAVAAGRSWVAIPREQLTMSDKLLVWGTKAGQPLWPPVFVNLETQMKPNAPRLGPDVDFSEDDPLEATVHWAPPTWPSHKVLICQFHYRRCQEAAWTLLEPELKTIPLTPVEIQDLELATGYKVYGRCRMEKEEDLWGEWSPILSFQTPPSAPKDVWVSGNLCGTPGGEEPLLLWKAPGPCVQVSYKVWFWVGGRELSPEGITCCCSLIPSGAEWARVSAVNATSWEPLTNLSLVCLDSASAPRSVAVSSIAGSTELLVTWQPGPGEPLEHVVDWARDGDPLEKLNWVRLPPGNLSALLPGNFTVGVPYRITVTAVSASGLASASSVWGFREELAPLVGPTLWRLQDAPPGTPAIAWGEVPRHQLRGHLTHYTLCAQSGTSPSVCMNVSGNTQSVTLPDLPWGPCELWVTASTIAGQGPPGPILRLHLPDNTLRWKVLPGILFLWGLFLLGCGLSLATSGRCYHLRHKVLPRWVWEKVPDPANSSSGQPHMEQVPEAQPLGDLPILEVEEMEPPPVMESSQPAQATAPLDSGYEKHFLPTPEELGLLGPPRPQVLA
UniProt Q96G25, sequence (Q96G25 whole entry, looked up): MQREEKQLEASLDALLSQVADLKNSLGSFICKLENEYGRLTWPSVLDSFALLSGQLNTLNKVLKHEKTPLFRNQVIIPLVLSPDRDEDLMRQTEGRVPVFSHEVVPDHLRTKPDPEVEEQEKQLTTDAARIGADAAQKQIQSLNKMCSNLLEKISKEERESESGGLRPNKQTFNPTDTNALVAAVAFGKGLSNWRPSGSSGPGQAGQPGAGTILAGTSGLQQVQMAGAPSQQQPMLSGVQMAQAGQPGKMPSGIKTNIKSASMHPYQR
UniProt Q96LU5, sequence (Q96LU5 whole entry, looked up): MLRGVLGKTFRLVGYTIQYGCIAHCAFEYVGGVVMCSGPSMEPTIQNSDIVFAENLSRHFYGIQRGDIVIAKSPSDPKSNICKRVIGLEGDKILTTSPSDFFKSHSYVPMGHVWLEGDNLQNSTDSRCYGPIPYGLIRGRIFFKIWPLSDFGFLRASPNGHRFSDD
UniProt Q9Y287, sequence (Q9Y287 whole entry, looked up): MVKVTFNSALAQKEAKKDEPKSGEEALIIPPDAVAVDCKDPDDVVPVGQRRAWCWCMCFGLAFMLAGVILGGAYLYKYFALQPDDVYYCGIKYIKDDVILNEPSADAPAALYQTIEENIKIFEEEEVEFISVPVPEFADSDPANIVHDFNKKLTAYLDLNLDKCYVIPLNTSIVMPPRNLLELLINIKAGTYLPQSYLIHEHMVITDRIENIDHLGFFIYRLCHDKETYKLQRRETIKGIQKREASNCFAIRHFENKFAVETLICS
UniProt P43361, sequence (P43361 whole entry, looked up): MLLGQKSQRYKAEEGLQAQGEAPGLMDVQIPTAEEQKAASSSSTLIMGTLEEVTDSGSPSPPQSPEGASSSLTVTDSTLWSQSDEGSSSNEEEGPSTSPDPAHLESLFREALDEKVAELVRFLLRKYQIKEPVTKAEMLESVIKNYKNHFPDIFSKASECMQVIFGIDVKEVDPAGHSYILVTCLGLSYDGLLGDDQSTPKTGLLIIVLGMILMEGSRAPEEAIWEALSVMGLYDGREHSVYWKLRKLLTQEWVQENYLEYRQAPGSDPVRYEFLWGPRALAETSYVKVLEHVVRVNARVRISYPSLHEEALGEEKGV
UniProt P51884, sequence (P51884 whole entry, looked up): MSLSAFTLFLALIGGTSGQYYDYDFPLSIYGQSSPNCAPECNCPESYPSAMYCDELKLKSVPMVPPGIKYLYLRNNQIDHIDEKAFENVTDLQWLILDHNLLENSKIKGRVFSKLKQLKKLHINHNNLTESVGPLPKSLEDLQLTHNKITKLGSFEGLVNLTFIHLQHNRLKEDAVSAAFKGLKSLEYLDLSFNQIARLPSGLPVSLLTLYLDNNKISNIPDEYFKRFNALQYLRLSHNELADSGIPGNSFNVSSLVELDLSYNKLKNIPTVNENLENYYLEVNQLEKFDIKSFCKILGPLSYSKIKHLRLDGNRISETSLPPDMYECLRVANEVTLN
UniProt Q7L590, sequence (Q7L590 whole entry, looked up): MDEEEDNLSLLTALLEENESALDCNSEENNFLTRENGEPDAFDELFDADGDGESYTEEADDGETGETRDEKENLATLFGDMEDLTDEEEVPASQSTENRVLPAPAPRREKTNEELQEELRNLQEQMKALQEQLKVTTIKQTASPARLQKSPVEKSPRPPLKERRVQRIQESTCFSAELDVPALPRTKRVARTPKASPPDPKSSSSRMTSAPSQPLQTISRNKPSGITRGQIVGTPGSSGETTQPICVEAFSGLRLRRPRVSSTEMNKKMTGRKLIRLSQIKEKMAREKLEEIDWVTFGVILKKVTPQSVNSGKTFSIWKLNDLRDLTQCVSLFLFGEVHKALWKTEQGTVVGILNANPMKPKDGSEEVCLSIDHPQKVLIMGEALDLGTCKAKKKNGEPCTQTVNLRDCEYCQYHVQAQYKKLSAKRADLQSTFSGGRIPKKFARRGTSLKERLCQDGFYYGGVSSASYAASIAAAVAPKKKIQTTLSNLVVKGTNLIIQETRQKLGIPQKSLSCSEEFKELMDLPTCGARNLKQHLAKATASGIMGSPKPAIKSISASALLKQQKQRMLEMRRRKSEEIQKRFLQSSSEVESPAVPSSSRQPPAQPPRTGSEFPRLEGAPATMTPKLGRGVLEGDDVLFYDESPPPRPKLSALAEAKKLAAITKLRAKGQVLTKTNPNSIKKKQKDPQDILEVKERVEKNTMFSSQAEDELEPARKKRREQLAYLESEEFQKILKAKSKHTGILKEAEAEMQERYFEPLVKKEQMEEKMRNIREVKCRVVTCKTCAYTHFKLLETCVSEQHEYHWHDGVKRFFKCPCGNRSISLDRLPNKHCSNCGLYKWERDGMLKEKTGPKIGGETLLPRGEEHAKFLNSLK

log2 fold change, inactive:
MAPK14 (UniProt Q16539) -0.067
MAP4K2 (UniProt Q12851) 0.298
ITM2B (UniProt Q9Y287) -0.112
METAP1D (UniProt Q6UB28) 0.051
IL27RA (UniProt Q6UWB1) -0.049
LPGAT1 (UniProt Q92604) 0.063
MED12 isoform 2 (UniProt Q93074) 0.091
KMT2C isoform 3 (UniProt Q8NEZ4) -0.02
LUM (UniProt P51884) -0.269
LRBA, A0A494BZW2 0.007
IMMP1L (UniProt Q96LU5) -0.02
MED8 isoform 2 (UniProt Q96G25) 0.046
MED22 (UniProt Q15528) 0.097
MARK2 (UniProt E9PC69) 0.086
ILF3 (UniProt Q12906) 0.144
MCM10 (UniProt Q7L590) -0.034
MAGEA8 (UniProt P43361) -0.075
MAP4K4 isoform 6 (UniProt O95819) 0.109
MELK (UniProt Q14680) 0.334
MAN2B2 (UniProt Q9Y2E5) -0.005
MFSD11 (UniProt O43934) -0.108
LENG8 (UniProt Q96PV6) -0.009
MASTL (UniProt Q96GX5) 0.045
